# Where “and” joins values, the source holds several entries; their conditions need not be identical. Identical values can stand only once. The panel holds about 83,000 compounds, 20% with a hit somewhere; the sample as a whole holds those more often.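 The endpoint reported here, percent growth, reads 100 for growth as untreated, 0 for no net growth and -100 for all cells dead.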 Values without a mark were called inactive. Calls of active or inactive are those of the source. The calls were made as follows: active = growth percent below 10; inactive = the rest.
# Assays:
# Test in all cases: NCI-60 one-dose screen, 48 h (100 = growth as untreated, 0 = no growth, -100 = all killed)
# [1] = tested on: K-562 leukemia
# [2] = tested on: MDA-MB-231 breast
# [3] = tested on: RXF 393 renal
# [4] = tested on: SF-268 CNS
# [5] = tested on: SF-295 CNS
# [6] = tested on: SF-539 CNS
# [7] = tested on: UACC-257 melanoma
# [8] = tested on: M14 melanoma
# [9] = tested on: HCT-15 colon
# [10] = tested on: MALME-3M melanoma
structure (smiles),measurement,setting,value
CCCCCCCCCCCC1CCCC(C)N1 (stereo unspecified),growth,[1]; 10 µM unless noted,6.23% (active)
same,growth,[2]; 10 µM unless noted,72%
same,growth,[3]; 10 µM unless noted,77.7%
same,growth,[4]; 10 µM unless noted,73.5%
same,growth,[5]; 10 µM unless noted,100%
same,growth,[6]; 10 µM unless noted,97.5%
same,growth,[7]; 10 µM unless noted,77.3%
same,growth,[8]; 10 µM unless noted,95.3%
same,growth,[9]; 10 µM unless noted,27.7%
CC(=O)O[C@H]1C[C@@H]2OC3C=C(C)CCC3(C)[C@@]1(C)[C@@]21CO1 (stereo partly specified),growth,[1]; 10 µM unless noted,3.64% (active) and -17.5% (active)
same,growth,[10]; 10 µM unless noted,-35.1% (active) and -36% (active)
same,growth,[2]; 10 µM unless noted,-12.8% (active) and -34.4% (active)
same,growth,[3]; 10 µM unless noted,-21.4% (active) and -34.9% (active)
same,growth,[4]; 10 µM unless noted,1.16% (active) and -20.3% (active)
same,growth,[5]; 10 µM unless noted,-26.1% (active) and 0.436% (active)
same,growth,[6]; 10 µM unless noted,-24.5% (active) and -26.6% (active)
same,growth,[7]; 10 µM unless noted,-26% (active) and -33.7% (active)
same,growth,[8]; 10 µM unless noted,-81.2% (active) and -64.8% (active)
same,growth,[9]; 10 µM unless noted,-0.358% (active) and -0.281% (active)
COc1ccc(OC)c(/C=C/[N+](=O)[O-])c1,growth,[1]; 10 µM unless noted,4.27% (active)
same,growth,[10]; 10 µM unless noted,24.9%
same,growth,[2]; 10 µM unless noted,5.7% (active)
same,growth,[3]; 10 µM unless noted,-88.7% (active)
same,growth,[4]; 10 µM unless noted,13.1%
same,growth,[6]; 10 µM unless noted,-6.84% (active)
same,growth,[7]; 10 µM unless noted,-12% (active)
same,growth,[8]; 10 µM unless noted,-11.5% (active)
same,growth,[9]; 10 µM unless noted,-13.4% (active)
CC[C@](O)(C(=O)O)c1cc2n(c(=O)c1CO)Cc1cc3ccccc3nc1-2,growth,[1]; 10 µM unless noted,-27.9% (active)
same,growth,[10]; 10 µM unless noted,-38.2% (active)
same,growth,[2]; 10 µM unless noted,34.5%
same,growth,[3]; 10 µM unless noted,9.87% (active)
same,growth,[4]; 10 µM unless noted,8.53% (active)
same,growth,[5]; 10 µM unless noted,-13.2% (active)
same,growth,[6]; 10 µM unless noted,-48.2% (active)
same,growth,[7]; 10 µM unless noted,0.116% (active)
same,growth,[8]; 10 µM unless noted,-26.5% (active)
same,growth,[9]; 10 µM unless noted,-5.77% (active)
Oc1cccc2cccnc12,growth,[1]; 10 µM unless noted,44.2% and 106% and 102%
same,growth,[10]; 10 µM unless noted,96.3% and 98.2%
same,growth,[2]; 10 µM unless noted,92.9% and 109% and 101%
same,growth,[3]; 10 µM unless noted,95.7% and 104% and 112%
same,growth,[4]; 10 µM unless noted,80% and 101%
same,growth,[5]; 10 µM unless noted,99.7% and 108% and 115%
same,growth,[6]; 10 µM unless noted,113% and 90.2%
same,growth,[7]; 10 µM unless noted,80.1% and 98.6% and 111%
same,growth,[8]; 10 µM unless noted,76% and 102% and 94.3%
same,growth,[9]; 10 µM unless noted,64.3% and 110% and 97.1%
CC[C@@]1(O)C[C@H](OC2CC(N(C)C)C(OC3CC(O)C(OC4CCC(=O)C(C)O4)C(C)O3)C(C)O2)c2c(cc3c(c2O)C(=O)c2c(O)ccc(O)c2C3=O)[C@H]1C(=O)OC (stereo partly specified),growth,[1]; 10 µM unless noted,0.0817% (active)
same,growth,[10]; 10 µM unless noted,-12.2% (active)
same,growth,[2]; 10 µM unless noted,28.4%
same,growth,[3]; 10 µM unless noted,12.6%
same,growth,[4]; 10 µM unless noted,22.7%
same,growth,[5]; 10 µM unless noted,8.52% (active)
same,growth,[6]; 10 µM unless noted,-5.75% (active)
same,growth,[7]; 10 µM unless noted,-30.9% (active)
same,growth,[8]; 10 µM unless noted,3.55% (active)
same,growth,[9]; 10 µM unless noted,-70.6% (active)
COC1CC(CC2CCC(C)C(C(C)C(=O)O)O2)OC2(OC(C)(C3CCC(C)(C4OC(C5OC(O)(CO)C(C)CC5C)CC4C)O3)CC2C)C1C (stereo unspecified),growth,[1]; 10 µM unless noted,-67.6% (active)
same,growth,[10]; 10 µM unless noted,-96% (active)
same,growth,[2]; 10 µM unless noted,-21.7% (active)
same,growth,[3]; 10 µM unless noted,28%
same,growth,[4]; 10 µM unless noted,10.7%
same,growth,[5]; 10 µM unless noted,-39.2% (active)
same,growth,[6]; 10 µM unless noted,-49.1% (active)
same,growth,[7]; 10 µM unless noted,7.33% (active)
same,growth,[8]; 10 µM unless noted,-71.9% (active)
same,growth,[9]; 10 µM unless noted,5.7% (active)
COC1=C(C)C(=O)C2=C(C1=O)C(CO)N1C(C#N)C3CC4C(C1C2N1CCOC41)N3C (stereo unspecified),growth,[1]; 10 µM unless noted,-45.3% (active)
same,growth,[10]; 10 µM unless noted,-97.4% (active)
same,growth,[2]; 10 µM unless noted,-11.9% (active)
same,growth,[3]; 10 µM unless noted,-88.9% (active)
same,growth,[4]; 10 µM unless noted,-13.6% (active)
same,growth,[5]; 10 µM unless noted,-29.7% (active)
same,growth,[6]; 10 µM unless noted,-60.3% (active)
same,growth,[7]; 10 µM unless noted,2.61% (active)
same,growth,[8]; 10 µM unless noted,-85.9% (active)
same,growth,[9]; 10 µM unless noted,-29.8% (active)
CC[C@@]1(O)C(=O)OCc2c1cc1n(c2=O)Cc2cc3ccccc3nc2-1,growth,[1]; 10 µM unless noted,0.554% (active)
same,growth,[10]; 10 µM unless noted,-59.5% (active)
same,growth,[2]; 10 µM unless noted,28.6%
same,growth,[3]; 10 µM unless noted,6.33% (active)
same,growth,[4]; 10 µM unless noted,2.82% (active)
same,growth,[5]; 10 µM unless noted,-14.4% (active)
same,growth,[6]; 10 µM unless noted,-46.4% (active)
same,growth,[7]; 10 µM unless noted,-17.8% (active)
same,growth,[8]; 10 µM unless noted,-39% (active)
same,growth,[9]; 10 µM unless noted,-18.7% (active)
CCOC(=O)C(NC(=O)C(Cc1ccc(N(CCCl)CCCl)cc1)NC(C)=O)C(C)C (stereo unspecified),growth,[1]; 10 µM unless noted,85.6%
same,growth,[10]; 10 µM unless noted,91.7%
same,growth,[2]; 10 µM unless noted,96.8%
same,growth,[3]; 10 µM unless noted,96.4%
same,growth,[4]; 10 µM unless noted,71.5%
same,growth,[5]; 10 µM unless noted,86%
same,growth,[6]; 10 µM unless noted,77.3%
same,growth,[7]; 10 µM unless noted,87.2%
same,growth,[8]; 10 µM unless noted,84.1%
same,growth,[9]; 10 µM unless noted,94.9%
Cc1cc(N=Nc2ccccc2C)ccc1N,growth,[1]; 10 µM unless noted,65.7%
same,growth,[10]; 10 µM unless noted,68.6%
same,growth,[2]; 10 µM unless noted,75.1%
same,growth,[3]; 10 µM unless noted,99.6%
same,growth,[4]; 10 µM unless noted,47.3%
same,growth,[5]; 10 µM unless noted,83.9%
same,growth,[6]; 10 µM unless noted,48.9%
same,growth,[7]; 10 µM unless noted,132%
same,growth,[9]; 10 µM unless noted,84.9%
S=C(SSC(=S)N1CCCCC1)N1CCCCC1,growth,[1]; 10 µM,102%
same,growth,[1]; 100 µM,-13.7% (active)
same,growth,[10]; 10 µM,124%
same,growth,[10]; 100 µM,-76.9% (active)
same,growth,[2]; 10 µM,104%
same,growth,[2]; 100 µM,-35.8% (active)
same,growth,[3]; 10 µM,114%
same,growth,[3]; 100 µM,-15.7% (active)
same,growth,[4]; 10 µM,101%
same,growth,[4]; 100 µM,0.593% (active)
same,growth,[5]; 10 µM,97.3%
same,growth,[5]; 100 µM,1.68% (active)
same,growth,[6]; 10 µM,104%
same,growth,[6]; 100 µM,-61.6% (active)
same,growth,[7]; 10 µM,87.7%
same,growth,[7]; 100 µM,40.5%
same,growth,[8]; 10 µM,92.6%
same,growth,[8]; 100 µM,-49.6% (active)
same,growth,[9]; 10 µM,90.1%
same,growth,[9]; 100 µM,5.6% (active)
O=C1c2ccccc2C(=O)C(Cl)C1Cl (stereo unspecified),growth,[1]; 10 µM unless noted,-7.91% (active)
same,growth,[10]; 10 µM unless noted,-98.5% (active)
same,growth,[3]; 10 µM unless noted,-9.44% (active)
same,growth,[4]; 10 µM unless noted,87.5%
same,growth,[5]; 10 µM unless noted,94.3%
same,growth,[6]; 10 µM unless noted,89.5%
same,growth,[7]; 10 µM unless noted,0.891% (active)
same,growth,[8]; 10 µM unless noted,76.7%
same,growth,[9]; 10 µM unless noted,-86.6% (active)
CC[C@@]1(O)C[C@H](OC2CC(N(C)C)C(O)C(C)O2)c2c(O)c3c(c(O)c2[C@H]1OC1CC(N(C)C)C(O)C(C)O1)C(=O)c1cccc(O)c1C3=O (stereo partly specified),growth,[1]; 10 µM unless noted,-28.5% (active)
same,growth,[10]; 10 µM unless noted,-93.7% (active)
same,growth,[2]; 10 µM unless noted,-9.74% (active)
same,growth,[3]; 10 µM unless noted,0.503% (active)
same,growth,[4]; 10 µM unless noted,-19.3% (active)
same,growth,[5]; 10 µM unless noted,-27.2% (active)
same,growth,[6]; 10 µM unless noted,-48.9% (active)
same,growth,[7]; 10 µM unless noted,2.59% (active)
same,growth,[8]; 10 µM unless noted,-87.2% (active)
same,growth,[9]; 10 µM unless noted,-49.7% (active)

# From PubChem BioAssay (NCI)
